TDP1 cell noCPT: qHTS for Inhibitors of human tyrosyl-DNA phosphodiesterase 1 (TDP1): qHTS in cells in absence of CPT; Potency, µM (highest dose often 46.2 µM), hits mostly inhibitors; actives 15% (n = 420,000); DT40 Tdp1-/- hTDP1 cells, no CPT, ATP luminescence, 48 h; AID 686978, 2013; further: nearly all actives have a fitted effect of over 55% in size
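DT40 Tdp1-/-;hTDP1 cells, no CPT (DMSO vehicle only), 400 cells/well; compounds pin-transferred; ≥48 hr, 37 °C; CellTiter-Glo 30 min RT dark, luminescence read.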
IL-1B inflam inh: inflammasome signaling inhibition, IL-1 beta readout. activity change, % at 57.5 µM. AID 743279. THP-1 LPS/ATP IL-1B secretion, AlphaLISA, 16 h; stronger effect = lower value. actives 4.7% (n = 360,000); in the data active means activity change below about -50%; inconclusive means mostly about -30% to -49%
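THP-1 cells pretreated 1 hr with compounds (up to 57.5 uM final), then stimulated with LPS (250 ng/mL final) plus ATP (1.25 mM final); secreted IL-1B measured by AlphaLISA after 16 hr, decreased signal indicating inhibition.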
Six1-Eya2 blk: blocks human Six1 binding to Eya2; Q15475+O00167; AlphaScreen GST-Six1/His-Eya2 binding, biochemical; stronger effect = lower value; actives 0.56% (n = 360,000); activity change, % (concentration not given with the values); in the data active means activity change below about -65%; inconclusive means mostly about -30% to -63%
Target sequence (O00167 whole entry, looked up): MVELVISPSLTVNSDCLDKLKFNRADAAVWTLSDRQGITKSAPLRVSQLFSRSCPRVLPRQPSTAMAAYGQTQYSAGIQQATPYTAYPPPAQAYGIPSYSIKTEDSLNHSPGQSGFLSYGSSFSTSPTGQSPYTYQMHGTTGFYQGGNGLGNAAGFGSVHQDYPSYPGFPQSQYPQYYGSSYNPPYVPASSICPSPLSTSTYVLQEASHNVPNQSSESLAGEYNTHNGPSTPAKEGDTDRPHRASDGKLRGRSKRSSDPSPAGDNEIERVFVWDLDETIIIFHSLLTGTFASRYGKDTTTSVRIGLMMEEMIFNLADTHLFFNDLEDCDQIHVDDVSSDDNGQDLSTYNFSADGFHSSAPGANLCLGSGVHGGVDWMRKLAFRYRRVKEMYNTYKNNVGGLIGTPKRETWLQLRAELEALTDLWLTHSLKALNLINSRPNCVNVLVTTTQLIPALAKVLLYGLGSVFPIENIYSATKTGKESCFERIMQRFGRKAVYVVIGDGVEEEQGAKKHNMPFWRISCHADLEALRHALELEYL
Target sequence (Q15475 whole entry, looked up): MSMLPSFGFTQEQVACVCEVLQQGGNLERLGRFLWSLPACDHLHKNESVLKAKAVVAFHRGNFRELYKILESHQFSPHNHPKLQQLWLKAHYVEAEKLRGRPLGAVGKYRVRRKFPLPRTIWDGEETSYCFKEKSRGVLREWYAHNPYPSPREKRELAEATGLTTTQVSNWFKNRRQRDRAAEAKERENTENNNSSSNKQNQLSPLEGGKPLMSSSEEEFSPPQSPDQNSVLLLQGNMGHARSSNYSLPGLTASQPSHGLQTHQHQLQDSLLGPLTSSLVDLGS
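Six1/Eya2 binding was read as AlphaScreen signal after compounds were pinned into GST-Six1 plus His-tagged Eya2 (5X stock 250/500 nM) in pH 8.0 Tris/NaCl/TCEP buffer, beads added, then incubated 1 h, 37 C, dark.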
CtBP-E1A inh: CtBP/E1A binding inhibition; activity change, % (concentration not given with the values); AlphaScreen GST-E1A/His-CtBP binding, 1536-well; stronger effect = lower value; actives 0.49% (n = 340,000); AID 651724; in the data active means activity change below about -65%; inconclusive means mostly about -30% to -63%
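In 5 uL wells, 23 nL compound meets equimolar GST-E1A and His-CtBP (5X stock 125 nM each) for 2 h, 37 °C. Beads (5X, 50 ug/mL) then 1 h, 37 °C, dark.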
TDP1 cell CPT: growth inhibition of DT40 Tdp1-/-;hTDP1 cells with camptothecin (screen for TDP1 inhibitors); Potency, µM (series often up to 46.2 µM), actives largely listed as inhibitors; chicken DT40 Tdp1-/-;hTDP1 cells + 20 nM CPT, ATP luminescence, 48 h; actives 12% (n = 420,000); further: nearly all actives have a fitted effect of over 55% in size
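Cell growth measured by CellTiter-Glo luminescence after a minimum 48 h, 37 C compound exposure with 20 nM CPT in Tdp1-knockout DT40 cells stably expressing hTDP1, seeded 400/well; qHTS titration format.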
TDP1 block: blocks human tyrosyl-DNA phosphodiesterase 1; AID 485290; recombinant TDP1, AlphaScreen DNA substrate cleavage; Potency, µM (highest dose often 130 µM), usual class: inhibitors; Q9NUW8; actives 0.28% (n = 350,000); further: nearly all actives have a fitted effect of over 40% in size
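Recombinant human Tdp1 (E. coli-expressed, 1 nM final) preincubated with compounds 15 min at room temperature, then 5'-biotin/3'-phosphotyrosine-FITC DNA substrate (15 nM final) added for 5 min. AlphaScreen beads (10 ug/ml final) added 10 min; cleavage lowers signal.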
Each line names hits and unclear results; the compound was inactive in the other large screens; ! = not confirmed by another sample. Sampled rows, rich in hits. Any-hit rate of the full collection: about 18%. Unless noted, the call rests on the fitted dose curve; in most records, active means well fitted curve in the direction sought with a large enough effect; inconclusive means small, poorly fitted or top-dose-only effect, or another doubt; inactive means no such curve, though single readings can be large; an effect the other way counts as inactive or inconclusive.

COc1cccc(/C=C2\CCC(C3CCCC3)C2=O)c1 (configuration not stated)	none (no result: TDP1 block)
CCOC(=O)c1sc(NC(=O)C(CC)OC(=O)C(CC(C)C)NC(=O)c2ccccc2)nc1C (configuration not stated)	none
Cc1cccc(N2CCN(C(=O)Cn3ncc4c3-c3ccccc3OC4)CC2)c1C	TDP1 cell noCPT 16µM, TDP1 cell CPT 18µM (no result: IL-1B inflam inh, Six1-Eya2 blk, CtBP-E1A inh)
COc1ccccc1OCCn1c(NC(=O)c2ccc(Cl)cc2)nc2ccccc21	none (no result: IL-1B inflam inh, Six1-Eya2 blk, CtBP-E1A inh)
Cc1ccc(CNC(=O)NC2COc3ccccc3C2)cc1 (configuration not stated)	none (no result: IL-1B inflam inh, Six1-Eya2 blk, CtBP-E1A inh)
Cc1cc(C(=O)COc2cccnc2[N+](=O)[O-])c(C)n1-c1ccccc1	TDP1 cell noCPT 20.6µM, TDP1 cell CPT inconclusive
Cn1c(=O)c2c(nc(SCC(=O)N3CCc4ccccc4C3)n2C)n(C)c1=O	none
Cc1ccc(Nc2ncnc3sccc23)c(C)c1	TDP1 cell noCPT inconclusive
CCOc1ccc(Br)cc1C1C(C(=O)OC)=C(N)Oc2cc(N(C)C)ccc21 (configuration not stated)	TDP1 cell noCPT inconclusive, TDP1 cell CPT 5.2µM
Oc1cccc(/C=N/NC(=S)Nc2cccnc2)c1O	TDP1 cell noCPT 4.6µM, IL-1B inflam inh -96, Six1-Eya2 blk -91, CtBP-E1A inh -95, TDP1 cell CPT 2.3µM
CCCCCOc1ccc(C(O)C(CN2CCOCC2)c2ccccc2)cc1 (configuration not stated)	TDP1 cell noCPT inconclusive, IL-1B inflam inh -62, TDP1 cell CPT inconclusive (no result: TDP1 block)
CN(c1ccc(C(=O)Nc2ccccc2Sc2ccccc2)cc1)S(C)(=O)=O	TDP1 cell noCPT 21µM, TDP1 cell CPT inconclusive
Cc1ccc(-c2c(C(=O)c3ccc(Br)cc3)[nH]c(N)c2C(=O)NCc2ccc(Cl)cc2)cc1	none (no result: TDP1 block)
Cc1cc(C)nc(SCc2nnc(SCC(=O)Nc3nc(-c4ccccc4)cs3)n2C)n1	TDP1 cell noCPT 26µM, TDP1 cell CPT inconclusive
CCOc1ccc(NC(=O)Cn2c(=O)n(Cc3ccco3)c(=O)c3oc4ccccc4c32)cc1	none (no result: IL-1B inflam inh, Six1-Eya2 blk, CtBP-E1A inh)
O=C(Nc1ccc2oc(-c3ccncc3)nc2c1)c1ccc([N+](=O)[O-])o1	TDP1 cell noCPT 5.8µM, IL-1B inflam inh -90.5, TDP1 cell CPT 2.91µM
CSc1ccc(C2C(C#N)=C(N)Oc3c2ccc(=O)c2c(C)oc(C)c32)cc1 (configuration not stated)	TDP1 cell noCPT 16.4µM, Six1-Eya2 blk inconclusive, TDP1 cell CPT 18.4µM
COc1ccc(C2CC(=O)CCN2S(=O)(=O)c2ccc(C)cc2)cc1 (configuration not stated)	TDP1 cell noCPT inconclusive, TDP1 cell CPT inconclusive (no result: TDP1 block)
CCN(CC)S(=O)(=O)c1ccc(NC(=O)CCNC(=O)c2ccccc2)cc1	TDP1 cell noCPT inconclusive (no result: TDP1 block)
Cc1ccc(C)n1NC(=O)c1ccco1	none
O=S(=O)(c1ccccc1)N1CCN(C(=S)Nc2ccc(Br)cc2)CC1	IL-1B inflam inh -50, TDP1 cell CPT inconclusive
CCC(C)(C)n1nnnc1C(c1ccc(C)cc1)N1CCN(Cc2ccc3c(c2)OCO3)CC1 (configuration not stated)	TDP1 cell noCPT inconclusive, IL-1B inflam inh -53
COc1ccc(Nc2oc(/C=C/c3ccc(F)cc3)nc2C#N)cc1	TDP1 cell noCPT inconclusive, TDP1 cell CPT inconclusive (no result: IL-1B inflam inh, Six1-Eya2 blk, CtBP-E1A inh)
N#Cc1ccsc1NC(=O)c1ccc(Cl)c([N+](=O)[O-])c1	TDP1 cell noCPT 2.3µM, IL-1B inflam inh inconclusive, TDP1 cell CPT 2.9µM (no result: CtBP-E1A inh)
O=C1c2ccccc2CCC12OC2c1ccc([N+](=O)[O-])cc1 (configuration not stated)	TDP1 cell noCPT inconclusive, TDP1 cell CPT inconclusive (no result: TDP1 block)
CCN(CC)c1ccc2cc(-c3nnc(-c4ccncc4)o3)c(=O)oc2c1	TDP1 cell noCPT 21µM, TDP1 cell CPT 12µM

Bioassay records (PubChem)
